According to ChEMBL document CHEMBL1961873, “Compounds: GSK PKIS; Assays: Nanosyn kinase panel” (2012):

Columns and labels:
[1] = molecular target: Leukocyte tyrosine kinase receptor (Homo sapiens) (UniProt P29376); details: at 1 µM;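 also: each value is the mean inhibition of LTK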
[2] = molecular target: Tyrosine-protein kinase Lyn (Homo sapiens) (UniProt P07948); details: at 0.1 µM
[3] = molecular target: Tyrosine-protein kinase Lyn (Homo sapiens) (UniProt P07948); details: at 1 µM
[4] = molecular target: Tyrosine-protein kinase Lyn (Homo sapiens) (UniProt P07948); details: at 0.1 µM; remark: listed apart in the source
[5] = molecular target: Tyrosine-protein kinase Lyn (Homo sapiens) (UniProt P07948); details: at 1 µM; remark: listed apart in the source
[6] = molecular target: T1, Tyrosine-protein kinase Mer (Homo sapiens) (UniProt Q12866); details: at 0.1 µM
T1 sequence (whole entry): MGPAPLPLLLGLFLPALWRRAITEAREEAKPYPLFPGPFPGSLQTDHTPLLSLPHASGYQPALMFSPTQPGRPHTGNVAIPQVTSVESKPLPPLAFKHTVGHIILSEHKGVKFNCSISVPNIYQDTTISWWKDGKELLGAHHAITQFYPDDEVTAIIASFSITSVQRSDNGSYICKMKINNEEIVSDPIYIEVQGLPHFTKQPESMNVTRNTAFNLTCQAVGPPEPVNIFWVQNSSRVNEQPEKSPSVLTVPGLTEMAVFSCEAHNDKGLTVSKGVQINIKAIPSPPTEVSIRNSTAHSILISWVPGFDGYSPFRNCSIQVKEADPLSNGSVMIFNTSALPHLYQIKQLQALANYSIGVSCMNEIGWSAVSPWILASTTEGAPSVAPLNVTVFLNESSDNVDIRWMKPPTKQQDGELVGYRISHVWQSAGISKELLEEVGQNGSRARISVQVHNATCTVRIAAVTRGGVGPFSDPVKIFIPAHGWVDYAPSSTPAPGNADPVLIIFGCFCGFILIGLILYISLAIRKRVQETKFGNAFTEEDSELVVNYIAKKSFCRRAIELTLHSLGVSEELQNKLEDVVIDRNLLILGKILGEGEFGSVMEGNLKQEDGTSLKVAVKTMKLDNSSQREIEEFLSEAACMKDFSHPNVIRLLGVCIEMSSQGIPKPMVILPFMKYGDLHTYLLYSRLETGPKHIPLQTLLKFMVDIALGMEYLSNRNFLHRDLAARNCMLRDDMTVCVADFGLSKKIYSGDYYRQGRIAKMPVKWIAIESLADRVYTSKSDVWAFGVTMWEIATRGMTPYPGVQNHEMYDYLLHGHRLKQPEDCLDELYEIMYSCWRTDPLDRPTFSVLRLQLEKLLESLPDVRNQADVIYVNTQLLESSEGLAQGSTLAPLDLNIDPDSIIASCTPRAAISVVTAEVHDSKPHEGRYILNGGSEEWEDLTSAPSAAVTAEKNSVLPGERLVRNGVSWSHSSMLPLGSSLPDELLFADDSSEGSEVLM

[7] = molecular target: T1, Tyrosine-protein kinase Mer (Homo sapiens); details: at 1 µM
[8] = molecular target: Hepatocyte growth factor receptor (Homo sapiens) (UniProt P08581); details: at 0.1 µM
[9] = molecular target: Hepatocyte growth factor receptor (Homo sapiens) (UniProt P08581); details: at 1 µM
[10] = molecular target: T2, Muscle, skeletal receptor tyrosine-protein kinase (Homo sapiens) (UniProt O15146); details: at 0.1 µM
T2 sequence (whole entry): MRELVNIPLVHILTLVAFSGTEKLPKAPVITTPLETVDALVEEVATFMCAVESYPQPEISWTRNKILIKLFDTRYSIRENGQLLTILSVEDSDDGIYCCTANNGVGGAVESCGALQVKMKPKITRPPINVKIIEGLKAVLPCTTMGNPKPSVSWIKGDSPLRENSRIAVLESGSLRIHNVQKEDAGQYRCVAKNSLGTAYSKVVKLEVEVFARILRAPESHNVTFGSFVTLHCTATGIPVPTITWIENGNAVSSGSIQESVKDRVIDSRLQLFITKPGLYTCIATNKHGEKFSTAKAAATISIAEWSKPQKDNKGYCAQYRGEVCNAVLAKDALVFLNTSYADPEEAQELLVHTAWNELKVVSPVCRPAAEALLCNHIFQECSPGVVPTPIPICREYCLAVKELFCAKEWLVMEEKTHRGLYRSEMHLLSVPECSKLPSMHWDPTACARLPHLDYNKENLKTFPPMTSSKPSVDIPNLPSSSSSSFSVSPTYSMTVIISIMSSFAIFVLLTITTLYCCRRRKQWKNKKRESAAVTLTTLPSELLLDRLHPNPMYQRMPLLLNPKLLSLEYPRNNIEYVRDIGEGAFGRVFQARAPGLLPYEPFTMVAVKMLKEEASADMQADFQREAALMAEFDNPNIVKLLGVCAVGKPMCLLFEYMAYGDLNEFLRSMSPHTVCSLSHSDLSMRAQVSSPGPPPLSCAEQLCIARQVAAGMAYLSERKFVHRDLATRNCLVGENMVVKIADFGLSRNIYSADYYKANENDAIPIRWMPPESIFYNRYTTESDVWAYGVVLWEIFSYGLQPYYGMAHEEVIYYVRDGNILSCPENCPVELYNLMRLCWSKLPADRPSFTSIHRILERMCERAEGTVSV

[11] = molecular target: T2, Muscle, skeletal receptor tyrosine-protein kinase (Homo sapiens); details: at 1 µM
[12] = molecular target: Platelet-derived growth factor receptor alpha (Homo sapiens) (UniProt P16234); details: at 0.1 µM
[13] = molecular target: Platelet-derived growth factor receptor alpha (Homo sapiens) (UniProt P16234); details: at 1 µM
[14] = system: Platelet-derived growth factor receptor alpha (Homo sapiens), P16234 [D842V]; details: at 0.1 µM
[15] = system: Platelet-derived growth factor receptor alpha (Homo sapiens), P16234 [D842V]; details: at 1 µM
[16] = system: Platelet-derived growth factor receptor alpha (Homo sapiens), P16234 [T674I]; details: at 0.1 µM
[17] = system: Platelet-derived growth factor receptor alpha (Homo sapiens), P16234 [T674I]; details: at 1 µM
[18] = system: Platelet-derived growth factor receptor alpha (Homo sapiens), P16234 [V561D]; details: at 0.1 µM
[19] = system: Platelet-derived growth factor receptor alpha (Homo sapiens), P16234 [V561D]; details: at 1 µM
[20] = molecular target: Platelet-derived growth factor receptor beta (Homo sapiens) (UniProt P09619); details: at 0.1 µM;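 also: reported value is the mean percent inhibition of the kinase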

Chain of Tyrosine-protein kinase Lyn (Homo sapiens) (P07948 2-512 limits assumed): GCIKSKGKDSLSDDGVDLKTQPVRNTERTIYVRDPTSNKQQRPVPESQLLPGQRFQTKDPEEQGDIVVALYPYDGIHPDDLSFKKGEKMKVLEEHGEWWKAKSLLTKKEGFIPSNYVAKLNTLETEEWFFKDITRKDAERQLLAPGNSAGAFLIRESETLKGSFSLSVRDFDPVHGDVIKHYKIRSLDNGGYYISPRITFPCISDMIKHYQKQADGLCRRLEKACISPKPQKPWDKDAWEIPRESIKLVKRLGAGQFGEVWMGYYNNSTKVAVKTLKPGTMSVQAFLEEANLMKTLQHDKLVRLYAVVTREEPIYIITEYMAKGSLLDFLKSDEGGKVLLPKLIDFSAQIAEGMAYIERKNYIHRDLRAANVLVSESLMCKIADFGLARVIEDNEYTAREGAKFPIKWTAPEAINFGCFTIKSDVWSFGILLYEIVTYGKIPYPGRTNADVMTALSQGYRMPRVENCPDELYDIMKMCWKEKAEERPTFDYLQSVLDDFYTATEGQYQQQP
Chain of Leukocyte tyrosine kinase receptor (Homo sapiens) (P29376 whole entry): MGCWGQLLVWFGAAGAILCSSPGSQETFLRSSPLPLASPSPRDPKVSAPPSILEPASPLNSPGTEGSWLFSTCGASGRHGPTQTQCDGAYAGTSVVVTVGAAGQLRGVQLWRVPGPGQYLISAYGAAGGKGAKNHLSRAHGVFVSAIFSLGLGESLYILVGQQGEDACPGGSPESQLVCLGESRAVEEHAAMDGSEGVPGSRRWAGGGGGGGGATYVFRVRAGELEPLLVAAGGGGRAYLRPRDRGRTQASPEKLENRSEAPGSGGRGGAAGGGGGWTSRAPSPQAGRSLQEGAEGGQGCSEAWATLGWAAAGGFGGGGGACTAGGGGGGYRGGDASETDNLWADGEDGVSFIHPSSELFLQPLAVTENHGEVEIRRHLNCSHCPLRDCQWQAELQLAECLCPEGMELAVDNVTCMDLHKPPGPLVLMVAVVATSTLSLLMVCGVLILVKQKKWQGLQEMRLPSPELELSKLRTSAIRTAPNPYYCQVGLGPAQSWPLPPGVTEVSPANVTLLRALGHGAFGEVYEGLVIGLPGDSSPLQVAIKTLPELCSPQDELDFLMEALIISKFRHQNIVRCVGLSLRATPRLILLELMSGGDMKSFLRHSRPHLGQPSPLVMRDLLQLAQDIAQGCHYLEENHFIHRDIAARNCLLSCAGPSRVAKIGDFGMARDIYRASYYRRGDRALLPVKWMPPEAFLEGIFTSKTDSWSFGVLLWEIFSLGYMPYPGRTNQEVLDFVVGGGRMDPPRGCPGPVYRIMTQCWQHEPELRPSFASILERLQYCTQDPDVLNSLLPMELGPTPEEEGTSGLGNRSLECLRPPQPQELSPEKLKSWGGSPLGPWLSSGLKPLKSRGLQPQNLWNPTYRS
Chain of Hepatocyte growth factor receptor (Homo sapiens) (P08581 whole entry): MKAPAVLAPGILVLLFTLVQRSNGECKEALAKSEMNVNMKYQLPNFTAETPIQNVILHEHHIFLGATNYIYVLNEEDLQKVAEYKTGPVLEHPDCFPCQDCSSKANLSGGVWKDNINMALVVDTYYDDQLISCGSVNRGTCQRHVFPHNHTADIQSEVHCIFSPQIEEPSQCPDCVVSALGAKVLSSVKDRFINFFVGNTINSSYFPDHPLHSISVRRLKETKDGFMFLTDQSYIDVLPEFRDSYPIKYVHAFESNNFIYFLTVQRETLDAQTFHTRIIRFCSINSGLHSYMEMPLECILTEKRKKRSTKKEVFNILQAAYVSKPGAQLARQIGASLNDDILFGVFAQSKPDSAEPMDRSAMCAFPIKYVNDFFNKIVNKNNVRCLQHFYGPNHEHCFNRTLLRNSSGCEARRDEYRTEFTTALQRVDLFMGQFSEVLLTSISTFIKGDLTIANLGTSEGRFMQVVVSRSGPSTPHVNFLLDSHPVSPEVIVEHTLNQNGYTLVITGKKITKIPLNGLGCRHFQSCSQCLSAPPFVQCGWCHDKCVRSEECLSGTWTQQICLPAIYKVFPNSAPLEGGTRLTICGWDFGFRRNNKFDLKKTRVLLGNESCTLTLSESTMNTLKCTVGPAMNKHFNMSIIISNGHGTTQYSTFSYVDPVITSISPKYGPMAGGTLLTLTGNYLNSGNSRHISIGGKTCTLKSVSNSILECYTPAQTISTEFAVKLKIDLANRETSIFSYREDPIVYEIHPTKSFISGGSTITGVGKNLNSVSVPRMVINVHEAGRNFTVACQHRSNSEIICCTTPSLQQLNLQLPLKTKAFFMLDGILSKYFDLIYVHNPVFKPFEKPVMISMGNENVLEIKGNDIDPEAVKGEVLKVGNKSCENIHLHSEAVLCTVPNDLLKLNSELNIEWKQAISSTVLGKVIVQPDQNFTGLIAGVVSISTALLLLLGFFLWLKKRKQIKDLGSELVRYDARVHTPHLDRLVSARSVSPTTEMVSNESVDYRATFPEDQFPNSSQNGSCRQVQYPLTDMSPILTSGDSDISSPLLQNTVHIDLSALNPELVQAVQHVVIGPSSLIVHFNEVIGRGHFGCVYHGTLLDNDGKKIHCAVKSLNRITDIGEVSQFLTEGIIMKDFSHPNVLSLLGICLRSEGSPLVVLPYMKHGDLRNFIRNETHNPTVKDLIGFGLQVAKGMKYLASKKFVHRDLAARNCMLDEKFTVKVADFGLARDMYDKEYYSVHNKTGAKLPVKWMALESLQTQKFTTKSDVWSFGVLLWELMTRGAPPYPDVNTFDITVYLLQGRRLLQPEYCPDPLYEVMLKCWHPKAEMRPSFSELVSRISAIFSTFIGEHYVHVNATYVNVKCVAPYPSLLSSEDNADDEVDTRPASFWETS
Chain of Platelet-derived growth factor receptor alpha (Homo sapiens), P16234 [V561D] (P16234 whole entry V561D): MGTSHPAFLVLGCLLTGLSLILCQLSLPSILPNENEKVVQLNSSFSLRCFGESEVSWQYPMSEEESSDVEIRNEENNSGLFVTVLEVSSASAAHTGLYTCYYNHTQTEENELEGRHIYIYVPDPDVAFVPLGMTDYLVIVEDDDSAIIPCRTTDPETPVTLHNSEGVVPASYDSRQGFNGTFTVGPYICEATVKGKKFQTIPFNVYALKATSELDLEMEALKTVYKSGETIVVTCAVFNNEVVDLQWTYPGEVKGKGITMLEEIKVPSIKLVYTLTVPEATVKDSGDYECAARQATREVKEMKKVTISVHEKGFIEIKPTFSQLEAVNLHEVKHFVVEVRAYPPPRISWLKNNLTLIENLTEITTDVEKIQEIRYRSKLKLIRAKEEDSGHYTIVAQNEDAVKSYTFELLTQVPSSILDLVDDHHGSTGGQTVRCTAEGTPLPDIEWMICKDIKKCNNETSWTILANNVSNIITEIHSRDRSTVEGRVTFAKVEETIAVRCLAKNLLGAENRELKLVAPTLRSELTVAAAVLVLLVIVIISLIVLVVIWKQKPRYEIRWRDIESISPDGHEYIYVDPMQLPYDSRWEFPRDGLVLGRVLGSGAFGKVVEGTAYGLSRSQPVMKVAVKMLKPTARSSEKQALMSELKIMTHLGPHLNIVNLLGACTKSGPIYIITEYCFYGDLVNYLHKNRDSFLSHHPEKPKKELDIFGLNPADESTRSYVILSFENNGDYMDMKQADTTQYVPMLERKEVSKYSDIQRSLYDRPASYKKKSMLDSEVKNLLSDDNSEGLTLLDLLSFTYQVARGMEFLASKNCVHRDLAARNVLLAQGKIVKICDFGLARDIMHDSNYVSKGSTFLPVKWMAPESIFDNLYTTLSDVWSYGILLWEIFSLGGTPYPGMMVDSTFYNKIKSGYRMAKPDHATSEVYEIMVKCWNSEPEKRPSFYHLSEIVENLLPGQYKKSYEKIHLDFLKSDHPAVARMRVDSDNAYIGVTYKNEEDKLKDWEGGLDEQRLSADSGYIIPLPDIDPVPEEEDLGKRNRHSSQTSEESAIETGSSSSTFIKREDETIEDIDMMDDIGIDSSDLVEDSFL
Chain of Platelet-derived growth factor receptor alpha (Homo sapiens) (P16234 whole entry): as the sequence (P16234 whole entry V561D) above, with D561V counted along it

| Structure (SMILES) | inhibition [1] | inhibition [2] | inhibition [3] | inhibition [4] | inhibition [5] | inhibition [6] | inhibition [7] | inhibition [8] | inhibition [9] | inhibition [10] | inhibition [11] | inhibition [12] | inhibition [13] | inhibition [14] | inhibition [15] | inhibition [16] | inhibition [17] | inhibition [18] | inhibition [19] | inhibition [20] |
| --- | --- | --- | --- | --- | --- | --- | --- | --- | --- | --- | --- | --- | --- | --- | --- | --- | --- | --- | --- | --- |
| NC(=O)c1sc(-n2cnc3ccc(C(F)(F)F)cc32)cc1OCc1ccccc1Br | 3.98% | 5.8% | 6.03% | 2.92% | 3.3% | 1.71% | 1.36% | 3.13% | -0.12% | 4.43% | 2.38% | 4.59% | 11% | 1.61% | 5.02% | 5.32% | 5.62% | 3.53% | 4.84% | -1.07% |
| Cc1cccc2c1NC(=O)/C2=N\Nc1ccc(S(N)(=O)=O)cc1 | 2% | 3.38% | 5.9% | 1.15% | 2.52% | 1.25% | 2.98% | 4.07% | -0.51% | 2.77% | 5.17% | 7.81% | 17.4% | 0.21% | 8.1% | 3.33% | 7.27% | 13.4% | 41.3% | 2.52% |
| CCn1c(-c2nonc2N)nc2c(C#CC(C)(C)O)ncc(OC3CCNCC3)c21 | 3.06% | 4.34% | 4.35% | 2.01% | 2.89% | 3.67% | 2.19% | 5.39% | -3.51% | 3.1% | 5.05% | 4.05% | 19.5% | 5.06% | 33.8% | 4.95% | 28.3% | 2.59% | 17% | 5.33% |
| NS(=O)(=O)c1ccc(Nc2ncc(-c3ccccc3)o2)cc1 | 6.46% | 5.4% | 12.4% | 2.72% | 9.48% | 2.4% | 5.27% | 1.7% | -0.71% | 3.44% | 12.4% | 7.81% | 34.8% | 1.5% | 10.2% | 14.4% | 65.1% | 25.7% | 50.5% | 12% |
| CCNC(=O)O[C@H]1CN[C@H](C#Cc2cc3ncnc(Nc4ccc(OCc5cccc(F)c5)c(Cl)c4)c3s2)C1 | 2.99% | 5.67% | 3.68% | 2.23% | 1.7% | 0.26% | 7.09% | 3.78% | 1.15% | 2.4% | 3.77% | 5.36% | 8.44% | 1.55% | 1.32% | 4.01% | 3.06% | 1.45% | 1.92% | 2.77% |
| Nc1nc(-c2ccc(F)cc2)c(-c2ccc3ncccc3n2)s1 | 7.86% | 9.43% | 39.4% | 7.37% | 33% | 2.57% | 5.56% | 4.07% | 10.1% | 3.45% | 7.29% | 16.9% | 51.7% | 14.4% | 61.6% | 9.38% | 11.5% | 13.2% | 49.5% | 10.9% |
| COc1ccc(CNC(=O)c2ccc(-c3cc(-c4nnc(C)o4)ccc3C)cc2)cc1 | 4.21% | 4.62% | 7.5% | 2.67% | 7.12% | 3.37% | 3.49% | 11.8% | 10.3% | 3.25% | -7.05% | 12.6% | 16.5% | 3.66% | 3.96% | 5.1% | 6.47% | 7.3% | 4.07% | 8.68% |
